From PubChem
An excerpt weighted towards active compounds, which were near 2.5% of everything screened.
Mcl1 Bid PPI: disrupts binding of human Mcl-1 to Bid peptide; Q07820; TR-FRET Mcl-1/Bid-Dy647 peptide binding, 1536-well; inhibition, % at 21.7 µM; actives 0.97% (n = 220,000); AID 1021;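 active means compounds that cut the binding signal by more than half at the single screening dose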;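 further: His-tagged Mcl-1 with europium anti-His antibody binding Bid BH3 peptide; 0% = Mcl-1 plus peptide wells and 100% = peptide-only wells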
Mcl1 Noxa PPI: Mcl-1/Noxa interaction inhibition; actives 1.5% (n = 220,000); Q07820; AID 1022; inhibition, % at 21.7 µM; TR-FRET Mcl-1/Noxa peptide binding, 2 h;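 active means compounds that cut the protein-peptide binding signal by more than 50% relative to plate controls in a single-dose test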;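 further: His-tagged Mcl-1 with rhodamine Noxa BH3 peptide and terbium anti-His antibody; 0% = Mcl-1 plus Noxa peptide wells and 100% = peptide-only wells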
MCL1 BIM primary: disrupts human MCL1 binding to BIM-BH3 peptide | GST-MCL1 / FITC-Bim-BH3 fluorescence polarization | inhibition, % at 10.9 µM | actives 0.68% (n = 320,000);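 active means inhibition above the mean inhibition of all tested compounds plus 3 SD, set per campaign, cut at about 40% in these data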;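 further: 0% = DMSO wells and 100% = unlabeled Bim-BH3 peptide control; higher means more loss of mP so more displacement of Bim peptide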
Mcl-1 Bim block: inhibitors of Bim-Mcl-1 interaction, human; Q07820; actives 0.1% (n = 190,000); AID 1009; inhibition, % at 10 µM; Bead-based flow cytometry, Bim peptide-Mcl-1 binding; in the data active means inhibition above about 40%;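 further: 0% = no compound tracer wells and 100% = peptide blocker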
14-3-3 Bad inh: disrupts binding of bovine 14-3-3 zeta to phospho-Bad peptide; P63103; TR-FRET 14-3-3zeta/Dy647-pBad peptide displacement, 1 h; inhibition, % at 21.7 µM; actives 0.71% (n = 220,000); AID 781;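 active means inhibition above about 70%, limit read from the data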;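 further: 0% = full 14-3-3 plus peptide FRET controls and 100% = background without 14-3-3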
Target sequence (P63103 whole entry, looked up): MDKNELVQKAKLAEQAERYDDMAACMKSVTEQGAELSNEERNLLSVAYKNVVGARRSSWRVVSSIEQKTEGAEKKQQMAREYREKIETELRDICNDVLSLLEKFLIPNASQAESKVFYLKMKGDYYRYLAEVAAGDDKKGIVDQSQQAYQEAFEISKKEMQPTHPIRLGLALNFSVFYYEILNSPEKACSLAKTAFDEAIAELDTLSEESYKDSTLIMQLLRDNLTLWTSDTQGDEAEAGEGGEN
* marks the source's active call; other numbers are inactive results; x = not tested or not shown; [ ] = another dose, or the depositor's remark.

SMILES | Mcl1 Bid PPI | Mcl1 Noxa PPI | MCL1 BIM primary | Mcl-1 Bim block | 14-3-3 Bad inh
NS(=O)(=O)c1ccc(Nc2nc(-c3ccc4ccccc4c3)cs2)cc1 | -4 | 41 | 3 | 1 | -11
CCOC(=O)C1=c2/c(=C/c3ccncc3)c(N)c(C(=O)OC)n2C(=O)C(c2ccncc2)S1 (stereo not given) | 62* | 30 | -9 | 3 | 58
O=C(O)c1ccc(N2C(=O)CCCC2=O)cc1 | -28 | 59* | 1 | x | 3
CC(=O)N1CC=C2C(C#N)=C(N)C(C#N)(C#N)[C@H](c3ccoc3)[C@H]2C1 | -19 | -10 | 52* | -4 | -10
COc1ccc(-c2[nH]ncc2CN(C)Cc2cnccn2)c(OC)c1 | -49 | 3 | -3 | 0 | -8
COc1ccccc1C(=O)Nc1ncc2c(n1)CC(c1ccco1)CC2=O (stereo not given) | -8 | 54* | 6 | -1 | 2
COc1cc(C)ccc1OCCCCN1CC(C)OC(C)C1 (stereo not given) | 52* | 29 | 5 | -2 | 25
Cc1nc(N2CCN(C(=O)c3ccco3)CC2)c(C#N)c2c1CCCC2 | x | x | -3 | x | x
Cc1cc(=O)oc2cc(OCc3ccc(C(=O)OCC(=O)Nc4ccc(N(C)C)cc4)cc3)ccc12 | 92* | 96* | x | 0 | 79*
O=C(COC(=O)CNC(=O)c1ccccc1F)Nc1ncc(Cl)cc1Cl | x | x | 17 | x | x
CCCCCCSc1cccc(-c2nc3cc(C)ccn3c2NCc2ccccc2)c1 | x | x | 9 | x | x
CCOc1ccc(NC(=O)c2sccc2-n2cccc2)cc1 | -24 | 4 | 2 | 0 | -3
CCOc1ccc(-n2c(=O)c3sccc3n(CC(=O)NC3CCCCC3)c2=O)cc1 | x | x | -2 | x | x
CCn1cc(C(=O)NC2CCC(C)CC2)c(=O)c2cc(S(=O)(=O)N3CCCCC3)ccc21 (stereo not given) | -15 | -34 | 1 | -45 | -3
COc1ccc(/C=N/n2c(-c3ccccc3)n[nH]c2=S)cc1 | x | x | -9 | x | x
NCCCC[C@H](NC(=O)C1CCNCC1)c1nnc([C@@H](N)CO)o1 | 20 | 16 | -3 | -1 | -6
CC1CCCCC1NC(=O)COC(=O)c1ccccc1NC(=O)c1ccco1 (stereo not given) | -10 | 16 | 1 | 3 | -7
CCN(C(=O)C1CCCCC1)c1nnc(-c2cccnc2)s1 | -6 | 23 | -1 | 2 | 77*
CCOC(=O)N=S(=O)(Oc1ccc([N+](=O)[O-])cc1)c1ccccc1 (stereo not given) | 2 | 7 | 4 | -2 | 5
CCCCC(=O)NCc1ccc2c(c1)cc(C)n2C | -66 | -18 | 14 | 0 | -20
O=C(Nc1ccc(N2CCCC2)cc1)c1cccc(F)c1 | -35 | 67* | 4 | -1 | 6
CCOC(=O)c1ccccc1NC(=O)c1nc2nccc(C)n2n1 | 79* | 9 | -3 | -1 | -3
CC(C)(C)c1ccc(OCCC(=O)Nc2cccc(S(=O)(=O)N3CCOCC3)c2)cc1 | x | x | -8 | x | x
Cc1cc(C)n2cc(CSc3nnc(-c4ccccc4)o3)nc2n1 | -14 | 0 | 0 | 0 | 1
Cn1c(SCC(N)=O)nnc1C1CCN(C(=O)NC2CCCCC2)CC1 | -9 | 2 | 2 | -5 | 13
SMILES | Mcl1 Bid PPI | Mcl1 Noxa PPI | MCL1 BIM primary | Mcl-1 Bim block | 14-3-3 Bad inh
CS(=O)(=O)c1nsc2nc(=O)c(/C=C3\C=Nc4ccccc43)c(N)n12 | 10 | 38 | -8 | 0 | 9
COc1ccc(CNC(=O)C(C#N)c2nc3ccccc3nc2N2CCN(C)CC2)cc1 (stereo not given) | -59 | 20 | 3 | -3 | 0
COc1ccc(NC(=O)/C(C#N)=C\c2ccc(N3CCOCC3)o2)cc1 | -44 | -1 | -270 | -9 | -15
Cc1ccc(N=Nc2ccc(O)c(/C=N\NC(=O)c3ccc(N)cc3)c2)cc1C | -23 | 86* | 8 | -1 | 85*[fluorescence artefact?]
CCCCn1c(SCC(=O)NCCOC)nc2ccc(N3CCOCC3)cc2c1=O | -34 | 89* | 16 | -3 | 0
O=[N+]([O-])c1cc(Cl)cc(/C=N\Nc2ccccn2)c1O | 73* | -11 | 14 | 0 | 1
O=C(c1cccc(Cl)c1)N1CCN(Cc2ccccc2F)CC1 | 69* | 29 | 0 | -2 | 84*
CC(C)CCNC(=O)c1csc2c1CCCCC2 | 64* | 17 | 4 | -1 | 2
COc1cccc(C2=CC(c3ccccc3)n3ncnc3N2)c1 (stereo not given) | -1 | 34 | 41* | 4 | 18
COc1ccc(/C=C2\C(=O)NC(=S)N2C(=O)c2ccc(F)cc2)cc1 | 81* | 64* | -165 | -9 | 89*[fluorescence artefact?]
COc1ccc2cc3c(N)nn(C(=O)c4ccc(Cl)c([N+](=O)[O-])c4)c3nc2c1 | 54* | 17 | 15 | 8 | 74*[fluorescence artefact?]
